TDP1 cell noCPT – qHTS for Inhibitors of human tyrosyl-DNA phosphodiesterase 1 (TDP1): qHTS in cells in absence of CPT; DT40 Tdp1-/- hTDP1 cells, no CPT, ATP luminescence, 48 h; Potency, µM (highest dose often 46.2 µM), hits mostly inhibitors; 420,000 tested, 15% active; AID 686978, 2013; also: nearly all actives have a fitted effect of over 55% in size
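Camptothecin absent (DMSO only). Human TDP1-complemented DT40 knockout cells, 400 cells/well, 37 °C for minimum 48 hr; ATP measured via CellTiter-Glo, 30 min dark incubation, luminescence.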
HT1080-NT tox – kills 2HG-producing HT-1080-NT fibrosarcoma cells; AID 686970; Potency, µM (titrated, usually from 46.1 µM), actives largely listed as cytotoxic; HT-1080-NT fibrosarcoma viability, CellTiter-Glo ATP luminescence, 48 h; 360,000 tested, 1.6% active;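 also: NT is the 2HG producing partner of a matched IDH1 knockdown line; nearly all actives have a fitted effect of over 55% in size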
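HT-1080-NT fibrosarcoma cells (2HG-overproducing), 750 cells/well in RPMI with 5% FBS, dosed after 2 h and incubated 48 h at 37C. CellTiter-Glo luminescence normalized to DMSO and no-cell wells; concentration-response curves fitted and classed.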
TDP1 cell CPT – growth inhibition of DT40 Tdp1-/-;hTDP1 cells with camptothecin (screen for TDP1 inhibitors) | chicken DT40 Tdp1-/-;hTDP1 cells + 20 nM CPT, ATP luminescence, 48 h | Potency, µM (titrated, usually from 46.2 µM), hits mostly inhibitors | 420,000 tested, 12% active; also: nearly all actives have a fitted effect of over 55% in size
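Chicken DT40 Tdp1-/- cells complemented with human TDP1, 400 cells/well, exposed to compounds plus 20 nM camptothecin for at least 48 h at 37 C; viability read as ATP content by CellTiter-Glo luminescence.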
HT1080 IDH1KD tx – toxicity to HT-1080 IDH1 knockdown cells (counter line); HT-1080 IDH1 knockdown viability, ATP luminescence, 48 h; Potency, µM (titrated, usually from 46.1 µM), actives largely listed as cytotoxic; AID 686971; 360,000 tested, 2% active
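Using the IDH1-knockdown HT-1080 line run in the same batch and compound series as the NT line, viability after 48 h at 37 °C was determined by CellTiter-Glo luminescence and expressed as % activity.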
IL-1B inflam inh – blocks inflammasome-driven IL-1 beta release; AID 743279; THP-1 LPS/ATP IL-1B secretion, AlphaLISA, 16 h; hits give low values; activity change, % at 57.5 µM; 360,000 tested, 4.7% active; in the data active = activity change below about -50%; inconclusive = mostly about -30% to -49%
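Secreted IL-1B measured by AlphaLISA bead assay after 16 h compound exposure of THP-1 cells; compounds (final up to 57.5 uM) added 1 h before LPS (250 ng/mL) and ATP (1.25 mM) stimulation; lower signal means less secretion.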
A number is an active result; [ ] = another dose, or the depositor's remark. Compounds with a hit are over-represented: about 19% of the library has one in this group of screens. Unless noted, calls follow the shape of the dose curve; as a rule, active = well fitted curve in the direction sought with a large enough effect; inconclusive = small, poorly fitted or top-dose-only effect, or another doubt; inactive = no such curve, though single readings can be large; an effect the other way counts as inactive or inconclusive.

Screening COc1cc(-c2nc3ccc(C)cn3c2Nc2ccc(Cl)cc2)ccc1O returned TDP1 cell noCPT 18µM and TDP1 cell CPT 16µM.
For CCOC(=O)COc1cccc2c(=O)n(CC(=O)N3CCCCC3)ccc12 the results were TDP1 cell noCPT inactive, HT1080-NT tox inactive, TDP1 cell CPT inactive, HT1080 IDH1KD tx inactive and IL-1B inflam inh inactive.
`CCOC(=O)CSC1=C(C#N)C(c2ccccc2C)C2=C(CCCC2=O)N1` (configuration not stated) gave TDP1 cell noCPT inactive, HT1080-NT tox inactive, TDP1 cell CPT inactive, HT1080 IDH1KD tx inactive and IL-1B inflam inh inactive.
`N#CC1=C(SCC(=O)c2ccccc2)NC2=C(C(=O)CCC2)C1c1ccco1` (configuration not stated) gave TDP1 cell noCPT 2.59µM, HT1080-NT tox inconclusive, TDP1 cell CPT 2.91µM, HT1080 IDH1KD tx 4.61µM and IL-1B inflam inh -97.2.
`CCCCN1Cc2cc(C(=O)c3cc(F)ccc3O)cnc2NC1=O` gave TDP1 cell noCPT inconclusive, HT1080-NT tox inconclusive, TDP1 cell CPT inconclusive, HT1080 IDH1KD tx inactive and IL-1B inflam inh -57.
`COc1ccc(N2CCN(c3ccc(-c4nc(-c5cccc(C)c5)no4)cc3[N+](=O)[O-])CC2)cc1` gave TDP1 cell noCPT inactive and TDP1 cell CPT inactive.
Screening O=C1SC(SCc2ccccc2)=N/C1=C\c1ccc(C(=O)O)cc1 returned TDP1 cell noCPT inactive, HT1080-NT tox inactive, TDP1 cell CPT inactive, HT1080 IDH1KD tx inactive and IL-1B inflam inh -58.
Screening COCc1ccc(C(=O)NC2CC(C)(C)Cc3c2cnn3-c2ccc(OC)cc2)o1 (configuration not stated) returned TDP1 cell noCPT inconclusive, HT1080-NT tox inactive, TDP1 cell CPT inactive, HT1080 IDH1KD tx inactive and IL-1B inflam inh inactive.
`COC(=O)c1ccc(N2C(=O)CC(SCC(=O)Nc3ccc(OC)cc3)C2=O)cc1` (configuration not stated) gave TDP1 cell noCPT 5.17µM, HT1080-NT tox inactive, TDP1 cell CPT 14.6µM, HT1080 IDH1KD tx inactive and IL-1B inflam inh inactive.
CCCCNc1c(-c2cccc(OC)c2)nc2nc(C)cc(C)n12 was read as TDP1 cell noCPT 16µM, HT1080-NT tox inactive, TDP1 cell CPT 18µM, HT1080 IDH1KD tx inactive and IL-1B inflam inh inactive.
`Cn1c(CCN2CCCC2)nc2cc(NS(=O)(=O)c3ccc(Cl)cc3)ccc21` gave TDP1 cell noCPT inconclusive, HT1080-NT tox inactive, TDP1 cell CPT inconclusive, HT1080 IDH1KD tx inconclusive and IL-1B inflam inh -85.8.
For CCC(CC)COC(=O)C1=C(C)NC(=O)NC1c1ccc(N(C)C)cc1 (configuration not stated) the results were TDP1 cell noCPT 21µM, HT1080-NT tox inactive, TDP1 cell CPT inconclusive, HT1080 IDH1KD tx inactive and IL-1B inflam inh inconclusive.
`COc1ccc(CCNC(=O)C(=O)NCC2OCCN2S(=O)(=O)c2cc(F)ccc2F)cc1` (configuration not stated) gave TDP1 cell noCPT inconclusive, HT1080-NT tox inactive, TDP1 cell CPT inconclusive, HT1080 IDH1KD tx inactive and IL-1B inflam inh inactive.
Cc1ccc2[nH]c3c(c2c1)CN(C(=O)CN1c2ccc(F)cc2CCC1C)CC3 (configuration not stated) was read as TDP1 cell noCPT inconclusive, HT1080-NT tox inconclusive, TDP1 cell CPT inactive, HT1080 IDH1KD tx inconclusive and IL-1B inflam inh inactive.
CSc1ncc(Cl)c(C(=O)Nc2ccc(S(=O)(=O)N3CCC(C)CC3)cc2)n1 was read as TDP1 cell noCPT 23.1µM and TDP1 cell CPT 23.1µM.
For NC1=NC[C@H](Cc2ccc(O)cc2)N1CCC12CC3CC(CC(C3)C1)C2 the results were TDP1 cell noCPT inconclusive, HT1080-NT tox inactive, TDP1 cell CPT 8.2µM, HT1080 IDH1KD tx inactive and IL-1B inflam inh inconclusive.
Cn1nc(-c2ccccc2)c(CSc2ccccc2)c1Cl was read as TDP1 cell noCPT inconclusive, HT1080-NT tox inactive, TDP1 cell CPT inconclusive, HT1080 IDH1KD tx inactive and IL-1B inflam inh inactive.
`CCc1cc2c3c(c(=O)oc2cc1OCC(=O)OC)CCCC3` gave TDP1 cell noCPT inactive, HT1080-NT tox inactive, TDP1 cell CPT inactive, HT1080 IDH1KD tx inactive and IL-1B inflam inh inactive.
`N#C/C(=C\c1ccccc1Cl)C(=O)Nc1ccccn1` gave TDP1 cell noCPT inactive, HT1080-NT tox inactive, TDP1 cell CPT inactive, HT1080 IDH1KD tx inactive and IL-1B inflam inh inactive.
CCCOc1ccc(OCCN2CCCC(C)C2)cc1 (configuration not stated) was read as TDP1 cell noCPT inactive, HT1080-NT tox inactive, TDP1 cell CPT inactive, HT1080 IDH1KD tx inactive and IL-1B inflam inh inactive.
`O=C(CN1CCN(S(=O)(=O)c2ccc(F)cc2)CC1)NCC1(N2CCOCC2)CCCCC1` gave TDP1 cell noCPT inactive, HT1080-NT tox inactive, TDP1 cell CPT inactive, HT1080 IDH1KD tx inactive and IL-1B inflam inh inactive.
S=C1NCCOCCOCCOCCNC(=S)N2CCOCCOCCN1CCOCCOCC2 was read as TDP1 cell noCPT inactive, HT1080-NT tox inactive, TDP1 cell CPT inactive, HT1080 IDH1KD tx inactive and IL-1B inflam inh inactive.
For Cc1cc(C)nc(NC(=O)/C=C/c2ccc3c(c2)OCO3)c1 the results were TDP1 cell noCPT inconclusive, HT1080-NT tox inconclusive, TDP1 cell CPT inactive, HT1080 IDH1KD tx 4.6µM and IL-1B inflam inh inactive.
`O=c1cc(-c2ccccc2)oc2c1ccc1ccccc12` gave TDP1 cell noCPT inconclusive and TDP1 cell CPT inactive.
Cc1cc(C)n(-c2ccc(C(=O)OCC(=O)N3CCN(c4ccccc4)CC3)cc2)n1 was read as TDP1 cell noCPT inconclusive, HT1080-NT tox inactive, TDP1 cell CPT inactive, HT1080 IDH1KD tx inactive and IL-1B inflam inh inactive.
Cc1ccc(C(=O)CSC2=C(C#N)C(c3ccco3)C3=C(CCCC3=O)N2)cc1 (configuration not stated) was read as TDP1 cell noCPT 3.26µM, HT1080-NT tox 5.01µM, TDP1 cell CPT 3.26µM, HT1080 IDH1KD tx 5.62µM and IL-1B inflam inh inactive.
O=C(C1CCC(=O)N(C2CC2)C1)N1CCN(c2ccccc2Cl)CC1 (configuration not stated) was read as TDP1 cell noCPT inactive, HT1080-NT tox inactive, TDP1 cell CPT inactive, HT1080 IDH1KD tx inactive and IL-1B inflam inh inactive.
`CCOc1ccc(CCNC(=O)CCOc2cc(C)ccc2C)cc1OCC` gave TDP1 cell noCPT 18.4µM, HT1080-NT tox inactive, TDP1 cell CPT inconclusive, HT1080 IDH1KD tx inactive and IL-1B inflam inh inactive.
COc1ccc(-n2nc3c(N4CCC(C(=O)NCc5cccc(F)c5)CC4)nnc(C)c3c2C)cc1 was read as TDP1 cell noCPT 10.3µM and TDP1 cell CPT 9.2µM.
For Cc1[nH]c(=O)[nH]c1C(=O)CCCCC(=O)OCC(=O)Nc1ccccn1 the results were TDP1 cell noCPT inactive, HT1080-NT tox inactive, TDP1 cell CPT inactive, HT1080 IDH1KD tx inactive and IL-1B inflam inh -114.3.

Screening results from PubChem.
